BAZ2B block = inhibitors of human BAZ2B bromodomain; AID 504333; 360,000 tested, 4.4% active; Potency, µM (series often up to 114 µM), for the others: at the highest dose activity change, negative = inhibition, most hits filed as inhibitors; AlphaScreen BAZ2B-H3K14Ac peptide displacement; note: potency is the fitted concentration of half-maximal effect; % is set by controls: 0 for no effect and ±100 for the full control effect; nearly all actives have a fitted effect of over 60% in size
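BAZ2B (50 nM) with biotin-H3(5-23)K14Ac peptide (50 nM) in PBS pH 7.4, 0.01% Tween-20, preformed 30 min, then compound 30 min at room temperature; top concentration 110uM. AlphaScreen streptavidin donor/nickel chelate acceptor beads (10 ug/mL final), 20 min dark, signal read.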
Six1-Eya2 inh = inhibitors of human Six1/Eya2 interaction; AID 651725; 360,000 tested, 0.56% active; AlphaScreen GST-Six1/His-Eya2 binding, biochemical; hits give low values; activity change, % (concentration not given with the values); Q15475+O00167; in the data active = activity change below about -65%; inconclusive = mostly about -30% to -63%; note: % is set by controls: 0 for no effect and ±100 for the full control effect
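Compounds are tested against tagged Six1 and Eya2 proteins bridged by glutathione donor and nickel acceptor beads; after a one-hour incubation at 37 °C without light, AlphaScreen emission is recorded.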
HP1b binding inh = HP1-beta chromodomain-methylated histone interaction inhibition | P83916 | AlphaScreen HP1-beta / biotin-H3K9me3 peptide binding | Potency, µM (titrated, usually from 114 µM), inactives show top-dose activity change, negative = inhibition, usual class: inhibitors | 390,000 tested, 0.56% active | AID 540317; note: potency is the fitted concentration of half-maximal effect; nearly all actives have a fitted effect of over 70% in size
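AlphaScreen: HP1-beta (50 nM) preformed 30 min with biotin-H3(1-18)K9me3 peptide (50 nM) in PBS pH 7.4, 0.01% Tween-20. Compound added for 30 min at RT, then streptavidin donor/nickel chelate acceptor beads (10 ug/mL) for 30 min.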
CtBP-E1A inh = blocks the CtBP interaction with E1A; AlphaScreen GST-E1A/His-CtBP binding, 1536-well; hits give low values; activity change, % (no concentration beside the values); 340,000 tested, 0.49% active; in the data active = activity change below about -65%; inconclusive = mostly about -30% to -63%; note: % is set by controls: 0 for no effect and ±100 for the full control effect
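Protein mix (5X: 125 nM each GST-E1A, His-CtBP) was incubated with pinned compound 2 h at 37 deg C in dark, in 50 mM Tris pH 8.0 buffer with 300 mM NaCl. Glutathione donor and nickel acceptor beads followed; AlphaScreen signal read after 1 h.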
JMJD2A Tudor = blocks the human JMJD2A Tudor domain. O75164. AlphaScreen JMJD2A-Tudor / H3K4me3 peptide binding. Potency, µM (doses to about 114 µM), for the others: at the highest dose activity change, negative = inhibition, most hits filed as inhibitors. 390,000 tested, 4.4% active. AID 504339; note: potency is the fitted concentration of half-maximal effect; % is set by controls: 0 for no effect and ±100 for the full control effect; nearly all actives have a fitted effect of over 50% in size
G9a block = inhibitors of human histone lysine methyltransferase G9a. Q96KQ7. G9a H3K9 monomethylation, AlphaScreen, 2 h. Potency, µM (highest dose often 102 µM), for the others: at the top dose activity, negative = inhibition, actives largely listed as inhibitors. 350,000 tested, 8.8% active. AID 504332; note: potency is the fitted concentration of half-maximal effect; % is set by controls: 0 for no effect and ±100 for the full control effect; nearly all actives have a fitted effect of over 75% in size
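Using a bead-based AlphaScreen, monomethylated H3K9 product from 2 h room-temperature reactions (G9a 20 nM, peptide 500 nM, SAM 20 uM) was detected with 0.5 ug/mL rabbit anti-H3K9me1 antibody.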
* = called active by the depositor; ? = inconclusive; / = no result given; [ ] = remark or other dose. Hits are enriched below; roughly 10% of the tested compounds scored in any of these assays. Unless noted, calls come from the whole dose curve; as a rule, active = well fitted inhibition curve with a large enough effect; inconclusive = small, poorly fitted or top-dose-only effect; inactive = no such curve, though single readings can be large or run the other way.

SMILES	BAZ2B block	Six1-Eya2 inh	HP1b binding inh	CtBP-E1A inh	JMJD2A Tudor	G9a block
CC(=O)c1cccc(NC(=O)CCCSc2nc(-c3ccco3)cc(C(F)(F)F)n2)c1	5%	/	25%	/	7%	13%[59 µM]
COCCN(C(=O)CSc1nc2ccc(Cl)cc2[nH]1)c1c(N)n(Cc2ccccc2)c(=O)[nH]c1=O	1%	-3	33%	-3	-4%	3%
CCn1ncc(/C=N\NC(=O)c2ccc3c(c2)c(C)c(C)n3Cc2ccccc2)c1C	?	-18	-8%	-17	?	-13%[12.7 µM]
COc1ccc(-n2nc(C(=O)NCc3ccc(F)cc3Cl)c3c4ccccc4n(C)c3c2=O)cc1Cl	/	/	35%	/	-14%	19%[59 µM]
CCN(CC)c1ccc(O)c(C=Nc2ccc(C)c(C)c2)c1	-28%	7	31%	0	8%	-48%
O=C(O)C1CC=CCC1C(=O)N1CCc2ccccc21 (centres undefined)	?	-4	-16%	4	?	13µM*
Cc1cc(NC(=O)c2ccc(Br)o2)cc(-c2nc3ccccc3o2)c1O	10%	/	89%	/	-5%	69%[59 µM]
S=c1[nH]nc(COc2ccc(Cl)cc2)n1Cc1ccccc1	-17%	11	23%	9	-18%	?
CC(C)CCn1nnnc1C(c1ccc(F)cc1)N1CCN(C(=O)c2ccco2)CC1 (centres undefined)	-35%	-2	45%	1	-12%	50µM*
Cc1ccccc1NC(C)C(=O)N/N=C/c1ccccc1OCc1cccc(Br)c1 (centres undefined)	-8%	-21	4%	-11	-31%	-45%[59 µM]
O=C(COC(=O)/C=C/c1ccco1)NC1CCCCC1	-3%	-15	-37%	-1	?	15%[12.7 µM]
COC(=O)CNC(=O)C1Nc2ccccc2C2C=CCC12 (centres undefined)	/	-2	-14%	-7	56µM*	/
CCOc1ccc(C(=O)Nc2ccc(N3CCN(C(C)=O)CC3)cc2)cc1[N+](=O)[O-]	?	6	-14%	/	-27%	?
O=C(C1COc2ccccc2O1)N1CCc2ccccc21 (centres undefined)	45µM*	0	?	6	79µM*	50µM*
Cc1ccccc1NC(=O)CSc1nnc(-c2ccco2)c(-c2ccco2)n1	25µM*	?	16µM*	-17	50µM*	13µM*
O=C(N/N=C/c1ccccn1)c1cc(-c2ccccc2Cl)n[nH]1	56µM*	?	30%	?	-34%	68%[59 µM]
CCCCCC/C=C/c1ccc(C2C3C=CCC(C)C3C(=O)N2Cc2ccccc2)c(F)c1 (centres undefined)	/	/	39%	/	14%	/
CC1=NN(c2ccccc2)C(=O)/C1=C/c1cc(C)n(C2CC2)c1C	?	-3	26%	/	-35%[11.4 µM]	7%[12.7 µM]
Cc1csc(NC(=O)C2C3C=CC(O3)C2C(=O)O)n1 (centres undefined)	-30%	1	11%	-1	25µM*	?
O=C(NN=Cc1cccc(O)c1O)c1ccccc1	/	-90*	/	-91*	/	/
CC(C)=CCC/C(C)=C/COc1c2occc2cc2ccc(=O)oc12	/	4	95%	7	27%	/
CCn1c(-c2ccccc2O)n[nH]c1=S	-32%	-2	29%	-10	4µM*	14µM*
Cc1ccc(C(=O)Oc2ccc(Br)cc2C(=S)N2CCOCC2)cc1	-14%	-10	?	?	-21%	40µM*
COc1ccc(CNC(=O)CCS(=O)(=O)c2cc3c4c(c2)CCN4C(=O)CC3)cc1OC	-2%	/	-10%	/	?	?
CCc1ccccc1NC(=O)C1C2C=CC(O2)C1C(=O)O (centres undefined)	-5%	5	77%	7	5%	35µM*
SMILES	BAZ2B block	Six1-Eya2 inh	HP1b binding inh	CtBP-E1A inh	JMJD2A Tudor	G9a block
O=S1(=O)c2ccccc2N(Cc2ccc(Cl)cc2F)c2ccccc21	-14%	/	28%	/	-16%	10%[59 µM]
C/C=C/c1ccc(OCC(=O)Nc2cc(OC)c(OC)c(OC)c2)c(OC)c1	/	-11	1%	-15	?	1%
CC(=O)Nc1cccc(NC(=O)CSc2ccc(-c3ccco3)nn2)c1	?	-13	17%	-11	?	40µM*
O=C(O)c1oc2ccccc2c1-n1cccc1	4%	1	-4%	-5	79µM*	?
C/C(CC1CC(COCC(C)C)OC1=O)=N\Nc1nc(-c2ccccc2)cs1 (centres undefined)	?	-5	-15%	-3	?	25µM*
CCOC(=O)c1noc2ncnc(Nc3ccc(C)c(F)c3)c12	0%	/	57%	/	-16%	4%[59 µM]
COC(=O)c1c(-c2ccc(C(C)(C)C)cc2)csc1NC(=O)C1C2CCC(O2)C1C(=O)O (centres undefined)	-12%	-5	?	-17	?	1.8µM*
N#Cc1cccc(NC(=O)CSc2sc3c(O)cc(=O)[nH]c3c2C#N)c1	?	-23	-20%	0	?	?
O=C(Nc1cc(F)ccc1F)N1CCC(CN2CCOCC2)CC1	3%	/	37%	/	6%	6%[59 µM]
CCc1nnc2c(Nc3ccc(Br)c(C)c3)nc3ccccc3n12	4%	/	25%	/	?	?
CC(=O)c1cccc(NC(=O)Cn2c(=O)oc3cc(S(=O)(=O)NC4CCCC4)ccc32)c1	-1%	/	48%	/	0%	5%[59 µM]
CC1CCCC(C)N1CC(O)COCc1ccccc1F (centres undefined)	?	-2	?	-20	50µM*	-8%[2.33 µM]
CC12CCC(C(=O)N/N=C/c3ccc(O)cc3O)(OC1=O)C2(C)C (centres undefined)	-23%	-68*	50%	-88*	?	24%[59 µM]
CC12CCC(C[N+](C)(C)C1)C2(C)C (centres undefined)	-8%	9	-26%	1	22µM*	?
Cc1c(F)cccc1NS(=O)(=O)c1ccc2c(c1)c(C)cc(=O)n2C	50µM*	-1	41%	/	-7%	5%
N=c1sccn1CC(=O)Nc1ccc(SC(F)F)cc1	-17%	-15	2%	-11	-24%	50µM*
Cc1ccc(NC(=S)N/N=C2\CC(C)(C)Oc3ccc(O)cc32)cc1	0%	-15	1%	/	-32%	20%[59 µM]
CCOCc1[nH]c(=S)[nH]c(=O)c1Cc1ccc(OCC(C)C)cc1	-1%	-2	-16%	-1	50µM*	-41%
CCCOc1ccc(OCCOCCN2CCc3ccccc3C2)cc1	50µM*	-5	?	-2	3.5µM*	10µM*
Cc1cc(-c2csc(N)n2)c(C)n1C	50µM*	?	-22%	-26	?	10µM*

High-throughput results from PubChem BioAssay.
